HP1b chromo inh – blocks HP1-beta chromodomain binding to methylated histone tails. P83916. AlphaScreen HP1-beta / biotin-H3K9me3 peptide binding. Potency, µM (series often up to 114 µM), without a hit: at the top dose activity change, negative = inhibition, hits mostly inhibitors. hit rate 0.56% among 390,000. AID 540317; also: nearly all actives have a fitted effect of over 70% in size
Target sequence (P83916 whole entry, looked up): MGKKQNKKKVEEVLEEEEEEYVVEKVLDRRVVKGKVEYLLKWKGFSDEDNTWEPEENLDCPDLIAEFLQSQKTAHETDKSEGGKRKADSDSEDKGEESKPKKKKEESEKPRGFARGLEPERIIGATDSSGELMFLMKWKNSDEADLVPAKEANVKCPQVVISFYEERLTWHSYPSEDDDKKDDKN
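AlphaScreen: HP1-beta (50 nM) preformed 30 min with biotin-H3(1-18)K9me3 peptide (50 nM) in PBS pH 7.4, 0.01% Tween-20. Compound added for 30 min at RT, then streptavidin donor/nickel chelate acceptor beads (10 ug/mL) for 30 min.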
PLK1 PBD block – inhibitors of human PLK1 polo-box domain binding; hit rate 2.8% among 360,000; Plk1 PBD binding of FITC phosphopeptide, fluorescence polarization; Potency, µM, for the others: max response, negative = inhibition, actives largely listed as inhibitors; P53350; AID 720504; also: series mostly up to about 57 µM; % is scaled to controls: 0 for no effect and ±100 for the full control effect; nearly all actives have a fitted effect of over 65% in size
JMJD2A Tudor – JMJD2A Tudor domain (human) inhibition; Potency, µM (highest dose often 114 µM), inactives show at the highest dose activity change, negative = inhibition, most hits filed as inhibitors; AlphaScreen JMJD2A-Tudor / H3K4me3 peptide binding; hit rate 4.4% among 390,000; O75164; also: % is scaled to controls: 0 for no effect and ±100 for the full control effect; nearly all actives have a fitted effect of over 50% in size
BAZ2B block – inhibitors of human BAZ2B bromodomain; AlphaScreen BAZ2B-H3K14Ac peptide displacement; Potency, µM (highest dose often 114 µM), for inactives: at the highest dose activity change, negative = inhibition, usual class: inhibitors; hit rate 4.4% among 360,000; also: % is scaled to controls: 0 for no effect and ±100 for the full control effect; nearly all actives have a fitted effect of over 60% in size
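Compounds, titrated to a top concentration of 110 uM, were incubated 30 min at room temperature with preformed BAZ2B/acetyl-K14 H3 peptide complex (50 nM each). Proximity signal was measured by AlphaScreen after 20 min with beads.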
G9a inh – inhibitors of human histone lysine methyltransferase G9a; G9a H3K9 monomethylation, AlphaScreen, 2 h; Potency, µM (highest dose often 102 µM), inactives show top-dose activity, negative = inhibition, actives largely listed as inhibitors; hit rate 8.8% among 350,000; Q96KQ7; AID 504332; also: % is scaled to controls: 0 for no effect and ±100 for the full control effect; nearly all actives have a fitted effect of over 75% in size
Target sequence (Q96KQ7 913-1193 limits assumed): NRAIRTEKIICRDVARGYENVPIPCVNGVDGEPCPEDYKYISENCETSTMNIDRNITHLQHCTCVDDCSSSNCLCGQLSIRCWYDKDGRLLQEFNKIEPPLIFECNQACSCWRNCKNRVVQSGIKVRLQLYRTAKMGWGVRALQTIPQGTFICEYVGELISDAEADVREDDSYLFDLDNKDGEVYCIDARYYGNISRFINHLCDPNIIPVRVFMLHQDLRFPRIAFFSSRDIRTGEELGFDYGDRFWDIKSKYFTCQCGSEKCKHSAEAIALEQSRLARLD
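Step 1: enzyme (final 20 nM) with compound, 15 min RT. Step 2: substrate peptide 500 nM and SAM 20 uM, 2 h RT. Step 3: anti-H3K9me1 antibody and AlphaScreen beads, 10 min, then plate read.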
Sfp inh – Sfp phosphopantetheinyl transferase inhibition; hit rate 3.5% among 310,000; AID 1490; Biochemical Sfp PPTase activity, qHTS; Potency, µM, for inactives: largest response in the series, negative = inhibition, actives largely listed as inhibitors;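 also: the enzyme is Sfp with the accession as filed and its product quenches rhodamine fluorescence; 0% = enzyme reaction without inhibitor and -100% = no enzyme wells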
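Fluorescence-quenching assay: 15 nM Sfp-PPTase preincubated 15 min at room temperature with compound, then 5 uM rhodamine-CoA and 12.5 uM BHQ-2-labelled YbbR peptide added. Fluorescence (ex 525/em 598 nm) read at start and after 30 min; difference gives rate.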
* hit, by the source's call; ? = inconclusive; . = not tested or not shown; ! = not confirmed by another sample; [ ] = remark or other dose. Shown are actives, neighbours in structure and some others; about 12% of the full set was active somewhere. Calls follow the shape of the dose curve; as a rule, active = well fitted curve in the direction sought with a large enough effect; inconclusive = small, poorly fitted or top-dose-only effect, or another doubt; inactive = no such curve, though single readings can be large; an effect the other way counts as inactive or inconclusive. Potency is read from the fitted curve at half-maximal effect.

SMILES | HP1b chromo inh | PLK1 PBD block | JMJD2A Tudor | BAZ2B block | G9a inh | Sfp inh
CCOc1ccc2c(c1)C(NC(C)=O)C(=O)N2CCN1CCOCC1 (stereo not given) | 22.1% | 21.2µM* | 14.1µM* | 10µM* | 15.8µM* | ?
Cc1c(C(O)(c2ccccc2)c2ccccc2)[n+]2ccccc2n1C | . | . | -15.0% | . | . | .
O=C(O)c1ccc(-c2ccccc2)[nH]1 | 5.6% | -2.6% | -22.5% | -6.7% | -26.2% | 17.8%
COc1ccc(OC)c(NC(=O)Cn2c(=O)n(CC3CCCO3)c(=O)c3cc(OC)c(OC)cc32)c1 (stereo not given) | 15.1% | -5.5% | -19.3% | -26.7% | -1.5% | 17.1%
C/C(=C\c1ccccc1)CN1CCC(C(=O)N2CCCCC2)CC1 | ? | -6.6% | 7.94µM* | ? | ? | -8.8%
COc1cc(C(=O)NC(=S)Nc2ccc3c(c2)OCO3)cc(OC)c1OC | -1.9% | -7.1% | -30.2% | -9.1% | . | -18.3%
COc1ccc(N2CCN(CCCNC(=O)c3ccc4nc(N5CCCCC5)sc4c3)CC2)cc1 | ? | . | 44.7µM* | 25.1µM* | ? | .
CCCCN1C(=O)c2[nH]nc(-c3ccccc3O)c2C1c1ccc(C(C)(C)C)cc1 (stereo not given) | 50.3% | . | -34.0% | -18.6% | 19.4%[59 µM] | .
Cc1c(C(N)=O)sc2ncn(CC(=O)N(C)C3CCCCC3)c(=O)c12 | 21.0% | -14.9% | -9.9% | -16.6% | 11.1% | 18.2%
COc1ccc(S(=O)(=O)N2CCOCC2)cc1NC(=O)CCNC(=O)c1ccc([N+](=O)[O-])cc1 | 23.3% | -12.4% | -14.8% | 8.5% | 3.55µM* | .
O=C(COC(=O)Cc1ccc(F)cc1)Nc1ccc2[nH]c(=O)[nH]c2c1 | 10.7% | -10.5% | -24.7% | -2.3% | 50.1µM* | .
CCOC(=O)C1CCN(C(=O)CN2C(=O)COc3ccc(C(C)(C)C)cc32)CC1 | -7.1% | -2.7% | 79.4µM* | -3.5% | -10.4% | 10.0%
CCC(C)n1cnc2c(c1=O)c1nc3ccccc3nc1n2Cc1ccc(OC)cc1 (stereo not given) | 39.0% | 4.5% | -10.4% | -1.4% | 0.6%[59 µM] | -0.5%
COc1cccc2c1CCC1CC(=O)CC[C@@]21C (stereo not given in full) | . | . | . | . | . | 1.1%
Cc1cc(OCc2cc(C(=O)N(C)C3CCOC3)no2)cc(C)c1Cl (stereo not given) | 64.0% | 0.4% | -2.1% | 10.1% | 20.5%[0.0925 µM] | -4.3%
COc1ccc2c(c1)c(C(O)CN1CCN(Cc3ccc4c(c3)OCO4)CC1)c(C)n2C (stereo not given) | ? | -14.7% | 56.2µM* | ? | 50.1µM* | -11.8%
C/C=C/c1cc(CN2CCN(c3ccc(OC)cc3)CC2)c(O)c(OC)c1 | 44.7µM* | -26.8% | 44.7µM* | 28.2µM* | 35.5µM* | 1.1%
CCOC(=O)c1ccc(N2N=C(C)/C(=C/C=C/c3ccco3)C2=O)cc1 | ? | -7.5% | ? | 6.31µM* | ? | -1.6%
S=C(Nc1ccccc1)N1CCC(C2CCN(C(=S)Nc3ccccc3)CC2)CC1 | 13.9% | -6.9% | -7.3% | -1.2% | . | 15.6%
CCOCC(=O)Nc1nnc(COc2ccc(Cl)cc2)s1 | ? | 6.7µM* | ? | -1.6% | 3.98µM* | 28.2µM*
CC(C)COc1cccc(C(=O)NC(=S)NCc2cccnc2)c1 | -15.7% | -1.3% | ? | -35.0% | 44.7µM* | 10.6%
COc1cc(NC(=O)Cc2ccccc2)ccc1NC(=O)c1ccccc1 | 19.9% | -16.4% | -15.1% | 0.0% | -12.4% | 7.9%
CC(=O)c1ccc(NC(=O)CN(C)S(=O)(=O)c2cc3c(cc2Cl)NC(=O)CO3)cc1 | 24.6% | . | -14.7% | -19.8% | 5.3%[59 µM] | .
CC(C)COC(=O)c1ccc2c(c1O)C(=O)c1ccccc1C2=O | ? | -2.5% | 7.94µM* | 10µM* | ? | -28.1%
COc1cc(CN2CCN(C(=O)CC(C)C)CC2)cc(OC)c1OC | ? | -3.1% | 6.31µM* | 28.2µM* | ? | ?
CS(=O)(=O)N(CC(=O)N1CCN(c2ccccc2)CC1)C1CCCCC1 | -15.2% | 26.7µM* | 50.1µM* | 7.8% | 14.4%[59 µM] | 17.5%
COc1cccc(NC(=O)CSc2ccc3nnc(-c4ccncc4)n3n2)c1 | 48.9% | -4.3% | -10.6% | -30.7% | 50.1µM* | 0.2%
Cc1ccccc1NNC(N)=S | 9.6% | -15.8% | -15.5% | -17.1% | 11.2µM* | 50.1µM*

From PubChem BioAssay
